Screening data deposited in PubChem BioAssay by National Center for Advancing Translational Sciences (NCATS).
Rows were chosen to be rich in hits. Some 2.8% of all compounds tested hit in one or more screens of this group.
PI4K2A block = blocks human PI4K2A kinase activity; Q9BTU6; purified PI4K2A, ADP-Glo luminescence, 1 h; hits give low values; activity change, negative = inhibition, % at 76.9 µM; actives 0.13% (n = 420,000); AID 1346378; in the data active means activity change below about -50%; inconclusive means mostly about -30% to -49%;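 further: -100% = wells without enzyme as full effect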
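Compounds are screened against recombinant PI4K2A using PI as substrate and ATP, the latter dispensed at 300 microM. Reactions run one hour at ambient temperature before ADP-Glo detection; full inhibition defined by wells lacking enzyme.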
Pol beta inh = DNA polymerase beta (human) inhibition | Pol beta primer extension/strand displacement, fluorescence kinetic | Potency, µM (highest dose often 114 µM), for inactives: at the top dose activity change, negative = inhibition, most hits filed as inhibitors | actives 1.3% (n = 340,000) | AID 485314; further: potency means the concentration at half of the fitted maximal effect; on the % scale 0 is the no-effect control and ±100 the full control effect
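Kinetic readout of DNA synthesis with strand displacement by Pol beta. Compound and 10 nM enzyme sit 15 min at room temperature; 50 nM substrate starts the reaction, read immediately and at 10 min.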
Pol eta inh = inhibitors of human DNA polymerase eta. AID 588591. recombinant Pol eta, fluorescent DNA replication assay. Potency, µM (doses to about 114 µM), without a hit: at the top dose activity change, negative = inhibition, most hits filed as inhibitors. actives 1.2% (n = 390,000); further: potency means the concentration at half of the fitted maximal effect; on the % scale 0 is the no-effect control and ±100 the full control effect
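Pol eta at 10 nM preincubated with compounds 15 min at room temperature; reaction started with fluorescent substrate (50 nM final) and read kinetically at 0 and 10 min.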
POLI inh = inhibitors of human DNA polymerase iota; Potency, µM (top dose mostly 115 µM), inactives show at the top dose activity, negative = inhibition, actives largely listed as inhibitors; Q9UNA4; Pol iota fluorescent replication assay, 10 min; actives 1% (n = 390,000); further: potency means the concentration at half of the fitted maximal effect
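Pol iota at 10 nM preincubated 15 min with compounds at room temperature; reaction started with fluorescent substrate, 50 nM final. Fluorescence read kinetically at 0 and 10 min; buffer-only wells as negative control.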
Pol kappa inh = DNA polymerase kappa (human) inhibition; purified Pol kappa, fluorescent DNA synthesis assay, 10 min; Potency, µM (series often up to 107 µM), without a hit: at the highest dose activity, negative = inhibition, most hits filed as inhibitors; actives 0.53% (n = 400,000); AID 588579; further: potency means the concentration at half of the fitted maximal effect; on the % scale 0 is the no-effect control and ±100 the full control effect
Target sequence (Q9UBT6 whole entry, looked up): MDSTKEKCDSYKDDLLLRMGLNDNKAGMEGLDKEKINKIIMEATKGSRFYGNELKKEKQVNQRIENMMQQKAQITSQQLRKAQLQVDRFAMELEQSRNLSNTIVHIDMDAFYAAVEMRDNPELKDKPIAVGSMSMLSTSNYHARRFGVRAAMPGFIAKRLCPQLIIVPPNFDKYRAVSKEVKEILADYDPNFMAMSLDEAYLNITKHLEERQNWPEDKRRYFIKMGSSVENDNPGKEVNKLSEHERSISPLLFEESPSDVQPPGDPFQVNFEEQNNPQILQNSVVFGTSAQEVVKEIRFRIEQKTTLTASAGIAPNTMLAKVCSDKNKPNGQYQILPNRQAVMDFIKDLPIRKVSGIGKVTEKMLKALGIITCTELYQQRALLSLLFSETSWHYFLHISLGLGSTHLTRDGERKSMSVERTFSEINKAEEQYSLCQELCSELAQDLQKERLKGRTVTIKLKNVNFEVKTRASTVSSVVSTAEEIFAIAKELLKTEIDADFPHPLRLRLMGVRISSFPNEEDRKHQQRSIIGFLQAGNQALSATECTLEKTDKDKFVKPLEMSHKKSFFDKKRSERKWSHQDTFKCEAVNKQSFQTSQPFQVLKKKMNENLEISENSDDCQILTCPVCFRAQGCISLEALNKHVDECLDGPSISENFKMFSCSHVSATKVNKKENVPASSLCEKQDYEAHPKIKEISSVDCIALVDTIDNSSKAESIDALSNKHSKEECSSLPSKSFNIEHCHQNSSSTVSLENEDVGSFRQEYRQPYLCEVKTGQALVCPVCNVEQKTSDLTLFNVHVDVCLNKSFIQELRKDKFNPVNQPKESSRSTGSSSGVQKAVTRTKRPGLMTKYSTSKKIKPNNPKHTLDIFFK
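50 nM final substrate added after 15 min RT preincubation of 10 nM Pol kappa with compound; fluorescence read at 0 and 10 min.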
PI5P4K alpha inh = blocks human PI5P4K alpha kinase activity | PI5P4Kalpha enzyme, ADP-Glo luminescence, 60 min; hits give low values | actives 1.2% (n = 330,000) | max response, % | P48426 | AID 652105; active means max response of -50% or lower; inconclusive means between -30% and -50%; inactive means -30% or higher; further: value at the top dose of about 77 µM; on the % scale 0 is the no-effect control and ±100 the full control effect
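Compounds were pin-transferred onto PI5P4Kalpha and substrate in HEPES pH 7.4 buffer with EGTA, CHAPS and 5% DMSO. ATP (5 microM final) started the reaction, which ran 60 minutes at room temperature before ADP-Glo detection.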
PGK validate = TbPGK inhibition, hit validation; shares compounds with Pol kappa inh; TbPGK coupled GAPDH assay, Kinase-Glo luminescence; Potency, µM (titrated, usually from 57.5 µM), without a hit: top-dose activity change, negative = inhibition, usual class: inhibitors; actives 79% (n = 500); AID 686980; further: potency means the concentration at half of the fitted maximal effect; on the % scale 0 is the no-effect control and ±100 the full control effect; nearly all actives have a fitted effect of over 65% in size
POLI cherry-pick = Confirm cherry-picked inhibitors of human polymerase iota; shares compounds with Pol kappa inh; Pol iota primer extension, TAMRA/BHQ fluorescence; Potency, µM, actives largely listed as inhibitors; actives 77% (n = 1,500); AID 720496; further: potency means the concentration at half of the fitted maximal effect
* marks the source's active call; other numbers are inactive results; u = inconclusive; x = not tested or not shown; [ ] = dose if it differs, or a comment. Unless noted, the call rests on the fitted dose curve; in most records, active means well fitted curve in the direction sought with a large enough effect; inconclusive means small, poorly fitted or top-dose-only effect, or another doubt; inactive means no such curve, though single readings can be large; an effect the other way counts as inactive or inconclusive.

SMILES | PI4K2A block | Pol beta inh | Pol eta inh | POLI inh | Pol kappa inh | PI5P4K alpha inh | PGK validate | POLI cherry-pick
O=C(N/N=C/c1cccc([N+](=O)[O-])c1)c1cc2c(ccc3ccccc32)o1 | 3.1 | 19.9% | u | u | 0.0% | -27.1 | x | 47.4*
Cc1ccc(-c2nc(-c3ccccn3)no2)cc1 | -75.5* | 10.2% | -7.2% | 6.7% | -5.8% | u | 14.6µM* | x
COC(=O)C1=C(C)NC(C)=C(C(=O)OCCc2ccc(N3CCN(C(c4ccccc4)c4ccccc4)CC3)cc2)C1c1cccc([N+](=O)[O-])c1 (stereo not drawn) | 0.4 | x | x | x | x | x | x | x
O=C(N/N=C/c1ccc(Cl)c([N+](=O)[O-])c1)c1ccc2c(c1)OCCO2 | 0.5 | x | u | -23.6% | -9.6% | -7.0 | x | 75.2*
CCOc1ccc(N/C=C/C(=O)c2ccccc2)c([N+](=O)[O-])c1 | u | 44.8% | -2.0% | 11.2% | -16.9% | -3.6 | 14.6µM* | x
Cc1cc(C)c2c(n1)sc1c(O)cc(=O)[nH]c12 | -5.9 | u | 79.4µM* | u | 79.4µM* | x | x | 47.4*
O=S1(=O)c2ccc(Br)cc2OC[C@@H](Cc2ccccc2)N1Cc1cn(Cc2ccc(C(F)(F)F)cc2)nn1 | -1.1 | x | x | x | x | x | x | x
COc1cccc(CNCCSc2nnnn2C)c1OCc1ccc(Cl)cc1Cl | -5.9 | -24.8% | -10.6% | -17.1% | -10.7% | x | -0.1% | x
CC1OC(Oc2c(-c3cc(O)c(O)c(O)c3)oc3cc(O)cc(O)c3c2=O)C(O)C(O)C1O (stereo not drawn) | -5.5 | 14.1µM* | u | u | 50.1µM* | u | x | u
NC(=O)c1ccsc1NC(=O)COC(=O)COc1ccccc1F | 3.7 | -10.2%[57.1 µM] | u | -9.3% | -5.1% | -26.1 | x | x
CCC1CCCCN1S(=O)(=O)c1cc(C(=O)Nc2ccc(C)c(F)c2)ccc1F (stereo not drawn) | -1.4 | 18.8% | -12.7% | 11.5% | -8.5%[60.1 µM] | x | x | x
O=C(O)C1OC(Oc2cc3oc(-c4ccccc4)cc(=O)c3c(O)c2O)C(O)C(O)C1O (stereo not drawn) | -5.3 | 50.1µM* | -15.6% | 10µM* | 79.4µM* | -20.1 | x | 21.2*
CCOC(=O)c1c(N)n(-c2cccc(OC)c2)c2nc3ccccc3nc12 | 5.5 | 1.5% | -3.3% | u | -17.8%[60.1 µM] | x | x | x
CCCCC(NC(=O)Cc1c(C)c2cc3c(C)c(C)oc3c(C)c2oc1=O)C(=O)O (stereo not drawn) | -0.2 | -13.5% | -5.8% | u | -15.5%[60.1 µM] | 8.6 | x | x
CCc1ccc(-n2c(CCC(=O)O)ccc2-c2ccc(F)cc2)cc1 | 2.0 | 18.5% | -13.3% | 14.2% | -6.6% | x | x | x
Cc1ccc(NC(=O)Cc2ccc(-n3c(C)nc4cccnc43)cc2)cc1C | -3.1 | 4.0% | -14.1% | -1.4% | -16.0% | x | x | x
Cc1cccc(Cc2cnc(N3C(=N)SC(C)C3=O)s2)c1 (stereo not drawn) | -6.1 | 12.2% | 5.9% | 58.8% | 0.7% | -6.2 | x | x
O=C(N/N=C\c1ccc(OC(=O)c2cccs2)cc1)c1ccc(Cl)cc1 | -4.3 | 3.16µM* | 3.16µM* | u | -7.4% | 1.5 | x | u
CC(C)(C)C1CCc2nc(NC(=O)c3cccc(Cl)c3)sc2C1 (stereo not drawn) | -8.0 | 11.1% | -10.5% | 15.7% | -13.2% | x | x | x
CCN1C(=O)N[C@@H](c2cccs2)C(C(=O)OC)=C1C | 4.4 | x | 1.2% | -7.2% | -15.8% | -0.4 | x | x
COc1ccc(C(=O)c2[nH]c(N)c(C(=O)NCCc3c[nH]c4ccccc34)c2-c2ccc(Cl)c(F)c2)cc1 | -9.3 | x | x | x | x | -10.2 | x | x
Cc1ccc(C(=O)Nc2c(C)cc(-c3ccccc3)oc2=O)cc1 | -3.0 | -1.5% | -16.3% | 67.8% | 0.3% | 5.6 | x | x
COc1cc(OC)c(NC(=O)C(NS(=O)(=O)c2cccc3nsnc23)c2ccccc2)cc1Cl (stereo not drawn) | 0.7 | 5.0% | -17.1% | 0.0% | -13.4% | x | x | x
COc1ccc(C(=O)O/N=C(\N)c2ccccc2)cc1 | -66.6* | 2.6% | -16.4% | 51.5% | -3.1% | u | 8.19µM* | x
CN(C)c1ccc(C(=O)Nc2sc(Nc3ccccc3)nc2C(N)=O)cc1 | -6.4 | u | u | 79.4µM* | -3.0%[60.1 µM] | x | x | u
SMILES | PI4K2A block | Pol beta inh | Pol eta inh | POLI inh | Pol kappa inh | PI5P4K alpha inh | PGK validate | POLI cherry-pick
Nc1[nH]c(N=NC(=O)c2ccccc2)c2ccccc12 | -3.3 | -11.6% | -14.5% | u | -13.7% | -10.2 | x | x
O=C(O)c1cn(C2CC2)c2cc(N3CCN(S(=O)(=O)c4ccc5c(c4)OCCO5)CC3)c(F)cc2c1=O | 21.8 | -8.0% | 79.4µM* | -23.2% | -4.4% | -3.5 | x | 26.7*
CCCCNS(=O)(=O)c1ccc2nc(NC(=O)c3cccnc3)sc2c1 | -2.4 | -18.0% | 50.1µM* | 14.4% | -6.6%[60.1 µM] | x | u | x
N/C(=N\OC(=O)c1cccs1)c1ccccc1 | -23.1 | -1.4% | -3.8% | -5.9% | -5.9% | -24.0 | 16.3µM* | x
CCOc1ccc2nc(SCC(=O)c3ccc(C)s3)sc2c1 | 0.3 | 5.9% | -12.2% | 14.6% | -14.9% | 0.7 | x | x
Clc1nc(NCC2CCCO2)c2[nH]cnc2n1 (stereo not drawn) | x | x | x | 13.8% | -1.5% | x | x | x
O=C1/C(=C\c2c(NCCOCCO)nc3ccccn3c2=O)SC(=S)N1Cc1ccco1 | -12.8 | 17.8µM* | 79.4µM* | u | u | 2.7 | x | u
Cn1c(O)c(/C=N/NC(=O)c2cc3ccccc3cc2O)c2ccccc21 | 5.5 | u | -19.7% | u | -22.6% | -27.4 | x | x
COc1ccc(-n2c(=O)c3c4c(sc3n(C)c2=O)CN(C(C)=O)CC4)cc1 | 4.7 | u | -8.8% | 17.8% | -5.9% | x | x | x
CCOC(=O)c1c(N)n(-c2ccc(CC)cc2)c2nc3ccccc3nc12 | -3.9 | 1.6% | -18.0% | 92.6% | -1.1% | x | x | x
Cc1cc(C)c(NC(=O)Cn2nnc(S(=O)(=O)c3ccc(C)c(C)c3)c2N)c(C)c1 | -8.8 | 10µM* | -28.7% | 79.4µM* | u | x | x | u
O=C(O)c1ccc(N/N=C/c2ccc(-c3cc(Cl)ccc3Cl)o2)cc1 | 5.6 | u | 79.4µM* | u | -12.7% | -10.3 | x | u
COc1ccc2[nH]cc(CCN=C(NC(=O)c3cccc(Cl)c3)Nc3nc(C)cc(C)n3)c2c1 | -7.5 | -19.1% | -22.8% | 15.3% | 2.0% | x | x | x
O=C1CC(=O)N(Cc2ccco2)C(=S)N1 | u | 7.94µM* | 3.16µM* | u | 3.16µM* | u | -96.8% | x
O=CC(O)C1OC(=O)C(O)C1O (stereo not drawn) | -5.6 | x | 7.94µM* | 44.7µM* | 50.1µM* | u | 3.26µM* | x
